About 83,000 compounds went through this panel and 20% of them were active in at least one assay; those are over-represented in the sample as a whole.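 Single-concentration screen, 48 h exposure, 96-well plates. Endpoint: percent growth. Below 10 = active.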 Active and inactive are the calls of the source.
system: HOP-62 NSCLC; experiment: NCI-60 one-dose screen, 48 h (100 = growth as untreated, 0 = no growth, -100 = all killed); details: 10 µM unless noted

Row | Compound | growth
1 | Fc1ccc(-c2nnc(-c3c(-c4ccc(F)cc4)nc4ncccn34)o2)cc1 | 105% (inactive)
2 | S=c1[nH]nc2sc3ccccc3n12 | 97.9% (inactive)
3 | Clc1ccc2nc(Cl)c3ccccc3c2c1 | 58.3% (inactive)
4 | CCOC(Cc1c(N)[nH]c(=S)[nH]c1=O)OCC | 102% (inactive)
5 | COc1ccc(-c2nnc(COc3ccc(NC(=O)Nc4cc(C(F)(F)F)cc(C(F)(F)F)c4)cc3F)o2)cc1 | 12.3% (inactive)
6 | Clc1cccc(Cc2cn3cc(-c4ccccc4)nc3s2)c1 | 69.7% (inactive)
7 | ClC1=C(Cl)C(Cl)=C(Cl)C1=C/C=C/c1ccccc1 | -68.2% (active)
8 | O=[N+]([O-])c1cnc(Sc2ccncn2)c([N+](=O)[O-])c1 | 99.3% (inactive)
9 | O=C(N1CCC(CN=c2cc3n(-c4ccc(Cl)cc4)c4ccccc4nc-3cc2Nc2ccc(Cl)cc2)CC1)N1CC1 | -85.2% (active)
10 | COc1cc(/C=C2\CCC/C(=C\c3ccc(OCC4CO4)c(OC)c3)C2=O)ccc1OCC1CO1 (centres undefined) | 28.9% (inactive)
11 | COc1ccc(-n2nnc(C(=O)O)c2-c2cc(OC)c(OC)c(OC)c2)cc1 | 114% (inactive)
12 | Nc1nc(N)c([N+](=O)[O-])c(=O)[nH]1 | 84.7% (inactive)
13 | Oc1[nH]c2ccccc2c1/C=c1/ccc2c(c1)N=C(c1cc(F)cc(F)c1)N=2 | 101% (inactive)
14 | O=c1ccn(C2CCCO2)c(=O)[nH]1 (centres undefined) | 107% (inactive)
15 | COc1ccc2nc3cc(Cl)ccc3c(Nc3cc(C(C)C)c(O)cc3C)c2c1 | 58.2% (inactive)
16 | COc1ccc(-c2cnnn2-c2cc(OC)c3c(c2)OCO3)cc1 | 30.2% (inactive)
17 | CC1=CC(=O)C(C(C)=Nc2ccccc2Cl)C(=O)O1 (centres undefined) | 109% (inactive)
18 | O=[P@@]1(c2ccccc2)O[C@H](COCc2ccccc2)[C@@H](OCc2ccccc2)[C@H](OCc2ccccc2)[C@H]1NCc1ccccc1 | 54.3% (inactive)
19 | COc1ccc(-c2noc(N)c2-c2cc(OC)c3c(c2)OCO3)cc1 | 34.6% (inactive)

Row | Compound | growth
20 | CN(C)c1nc(-c2ccco2)n2nc(-c3ccco3)cc2n1 | 90.6% (inactive)
21 | COc1cccc(C2C(C#N)=C(N)Oc3cc(OC)ccc32)c1 (centres undefined) | 24.6% (inactive)
22 | c1cnc2ccc3ncccc3c2c1 | 82.6% (inactive)
23 | O=C(c1ccccc1)c1ccco1 | 105% (inactive)
24 | CCOC(=O)C1=NN(c2ccc(Cl)cc2)C2C3N(c4ccc(Cl)cc4)N=C(C(=O)OCC)N3c3ccccc3N12 (centres undefined) | 114% (inactive)
25 | Cc1cc(NC(=O)c2ccc(N)cc2)ccc1N=Nc1ccc2c(O)c(N=Nc3ccc(Cl)c(S(=O)(=O)O)c3)c(S(=O)(=O)O)cc2c1 | 64.2% (inactive)
26 | O=C(Nc1cccc(C(F)(F)F)c1)Nc1ccc(OCc2nnc(-c3ccc(Cl)cc3)o2)c(F)c1 | 50.8% (inactive)
27 | CCN1C(=O)c2ccc3c4c(ccc(c24)C1=O)C(=O)N(CCCNCc1ccccc1OC)C3=O | -36.8% (active)
28 | C=C1c2c(C)nn(-c3ccc(C#CCOC4OC(CO)C(O)C(O)C4O)cc3)c2N(C)C23C[C@H]1C1(C)c4c(C)nn(-c5ccc(C#CCOC6OC(CO)C(O)C(O)C6O)cc5)c4N(C)C(C)(C[C@H]12)C3 (some centres undefined) | 3.61% (active)
29 | O=C(Nc1ccc(OCc2nnc(-c3ccccc3)o2)c(F)c1)Nc1ccc(Cl)c(C(F)(F)F)c1 | 13.6% (inactive)
30 | O=C(/C=C/c1ccccc1Cl)c1ccc(O)cc1 | 117% (inactive)
31 | O=C(Nc1ccncc1)C(=O)c1cn(S(=O)(=O)c2cccc(F)c2)c2ccccc12 | 52.7% (inactive)
32 | COc1cc(/C=C/C(=O)c2ccc(F)cc2)ccc1OCCCCCOc1cc2c(cc1OC)C(=O)N1CCCC1C=N2 (centres undefined) | -34.8% (active)
33 | O=C(/C=C/c1ccc(O)c(O)c1)N1CCN(c2ccc(Cl)cc2)CC1 | 88.2% (inactive)
34 | O=C(OCCBr)c1ccc(Cl)c([N+](=O)[O-])c1 | 131% (inactive)
35 | COc1ccc2c(c1)/C(=C\c1c[nH]c3ccc(F)cc13)C(=O)N2 | 88.8% (inactive)
36 | Cc1cc(C(=O)O)c(C)cc1C(=O)O | 93.5% (inactive)
37 | O=C1/C(=N/O)CCc2ccccc21 | 91.5% (inactive)

system: NCI-H460 lung; experiment: as above; details: 10 µM unless noted

Row | Compound | growth
38 | Fc1ccc(-c2nnc(-c3c(-c4ccc(F)cc4)nc4ncccn34)o2)cc1 | 111% (inactive)
39 | S=c1[nH]nc2sc3ccccc3n12 | 111% (inactive)
40 | Clc1ccc2nc(Cl)c3ccccc3c2c1 | -1.38% (active)
41 | CCOC(Cc1c(N)[nH]c(=S)[nH]c1=O)OCC | 114% (inactive)
42 | COc1ccc(-c2nnc(COc3ccc(NC(=O)Nc4cc(C(F)(F)F)cc(C(F)(F)F)c4)cc3F)o2)cc1 | 4.82% (active)
43 | Clc1cccc(Cc2cn3cc(-c4ccccc4)nc3s2)c1 | 16.5% (inactive)
44 | ClC1=C(Cl)C(Cl)=C(Cl)C1=C/C=C/c1ccccc1 | 0.0738% (active)
45 | O=[N+]([O-])c1cnc(Sc2ccncn2)c([N+](=O)[O-])c1 | 100% (inactive)
46 | O=C(N1CCC(CN=c2cc3n(-c4ccc(Cl)cc4)c4ccccc4nc-3cc2Nc2ccc(Cl)cc2)CC1)N1CC1 | -71.5% (active)
47 | COc1cc(/C=C2\CCC/C(=C\c3ccc(OCC4CO4)c(OC)c3)C2=O)ccc1OCC1CO1 (centres undefined) | 8.96% (active)
48 | COc1ccc(-n2nnc(C(=O)O)c2-c2cc(OC)c(OC)c(OC)c2)cc1 | 106% (inactive)
49 | Nc1nc(N)c([N+](=O)[O-])c(=O)[nH]1 | 106% (inactive)
50 | Oc1[nH]c2ccccc2c1/C=c1/ccc2c(c1)N=C(c1cc(F)cc(F)c1)N=2 | 56.9% (inactive)
51 | O=c1ccn(C2CCCO2)c(=O)[nH]1 (centres undefined) | 106% (inactive)
52 | COc1ccc2nc3cc(Cl)ccc3c(Nc3cc(C(C)C)c(O)cc3C)c2c1 | 35.3% (inactive)
53 | COc1ccc(-c2cnnn2-c2cc(OC)c3c(c2)OCO3)cc1 | 11.2% (inactive)
54 | CC1=CC(=O)C(C(C)=Nc2ccccc2Cl)C(=O)O1 (centres undefined) | 109% (inactive)
55 | O=[P@@]1(c2ccccc2)O[C@H](COCc2ccccc2)[C@@H](OCc2ccccc2)[C@H](OCc2ccccc2)[C@H]1NCc1ccccc1 | 4.06% (active)
56 | COc1ccc(-c2noc(N)c2-c2cc(OC)c3c(c2)OCO3)cc1 | 16% (inactive)

Row | Compound | growth
57 | CN(C)c1nc(-c2ccco2)n2nc(-c3ccco3)cc2n1 | 95.5% (inactive)
58 | COc1cccc(C2C(C#N)=C(N)Oc3cc(OC)ccc32)c1 (centres undefined) | 7.42% (active)
59 | c1cnc2ccc3ncccc3c2c1 | 105% (inactive)
60 | O=C(c1ccccc1)c1ccco1 | 105% (inactive)
61 | CCOC(=O)C1=NN(c2ccc(Cl)cc2)C2C3N(c4ccc(Cl)cc4)N=C(C(=O)OCC)N3c3ccccc3N12 (centres undefined) | 106% (inactive)
62 | Cc1cc(NC(=O)c2ccc(N)cc2)ccc1N=Nc1ccc2c(O)c(N=Nc3ccc(Cl)c(S(=O)(=O)O)c3)c(S(=O)(=O)O)cc2c1 | 49.7% (inactive)
63 | O=C(Nc1cccc(C(F)(F)F)c1)Nc1ccc(OCc2nnc(-c3ccc(Cl)cc3)o2)c(F)c1 | 63.9% (inactive)
64 | CCN1C(=O)c2ccc3c4c(ccc(c24)C1=O)C(=O)N(CCCNCc1ccccc1OC)C3=O | -57.8% (active)
65 | C=C1c2c(C)nn(-c3ccc(C#CCOC4OC(CO)C(O)C(O)C4O)cc3)c2N(C)C23C[C@H]1C1(C)c4c(C)nn(-c5ccc(C#CCOC6OC(CO)C(O)C(O)C6O)cc5)c4N(C)C(C)(C[C@H]12)C3 (some centres undefined) | -45.9% (active)
66 | O=C(Nc1ccc(OCc2nnc(-c3ccccc3)o2)c(F)c1)Nc1ccc(Cl)c(C(F)(F)F)c1 | -0.0623% (active)
67 | O=C(/C=C/c1ccccc1Cl)c1ccc(O)cc1 | 93.8% (inactive)
68 | O=C(Nc1ccncc1)C(=O)c1cn(S(=O)(=O)c2cccc(F)c2)c2ccccc12 | 65.4% (inactive)
69 | COc1cc(/C=C/C(=O)c2ccc(F)cc2)ccc1OCCCCCOc1cc2c(cc1OC)C(=O)N1CCCC1C=N2 (centres undefined) | 3.88% (active)
70 | O=C(/C=C/c1ccc(O)c(O)c1)N1CCN(c2ccc(Cl)cc2)CC1 | 46.4% (inactive)
71 | O=C(OCCBr)c1ccc(Cl)c([N+](=O)[O-])c1 | 103% (inactive)
72 | COc1ccc2c(c1)/C(=C\c1c[nH]c3ccc(F)cc13)C(=O)N2 | 87.7% (inactive)
73 | Cc1cc(C(=O)O)c(C)cc1C(=O)O | 119% (inactive)
74 | O=C1/C(=N/O)CCc2ccccc21 | 92.6% (inactive)
